High-throughput results from PubChem.
Shown are actives, neighbours in structure and some others; about 3.4% of the full set was active somewhere.
MITF primary – MITF inhibitors, primary screen, biochemical, AlphaScreen, human | Microphthalmia-associated transcription factor (Homo sapiens), O75030 | AlphaScreen MITF homodimerization, bead proximity signal | inhibition, % at 2.6 µM | 650,000 compounds, 0.91% hits | AID 1259374, 2018; in the data active = inhibition above about 50%
FBW7 act – FBW7 E3 ligase activators, primary screen, biochemical, AlphaScreen, human; F-box/WD repeat-containing protein 7 (Homo sapiens), Q969H0; AlphaScreen FBW7–phospho-cyclin E peptide binding, activator screen; normalized activity (activation), % at 26.1 µM; 650,000 compounds, 0.13% hits; in the data active = normalized activity above about 1.9%;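 note: purified mutant Fbw7 with reduced substrate affinity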
TEAD-YAP block – TEAD-YAP interaction inhibition, primary screen, TEAD-YAP interaction inhibitor project, luminescence, HEK-TIYL cells. TEAD-Gal4/YAP UAS-luciferase luminescence. inhibition, % at 9.12 µM. 640,000 compounds, 1.4% hits. AID 1259422, 2018; in the data active = inhibition above about 32%
GPR151 ag – activators of human GPR151, primary screen, cell-based, PathHunter beta-arrestin, luminescence; G-protein coupled receptor 151 (Homo sapiens), Q8TDV0; PathHunter beta-arrestin GPR151 cells; activation, % at 11.2 µM; 650,000 compounds, 1% hits; in the data active = activation above about 4.9%
A number is an active result; i = inactive; ! = not confirmed by another sample.

SMILES | MITF primary | FBW7 act | TEAD-YAP block | GPR151 ag
CC(=O)c1ccc2c(c1)C1C=CCC1C(c1ccc(Br)cc1)N2 (configuration not stated) | i | i | i | i
COc1cc(Br)cc2c1OC(c1ccc3c(c1)OCO3)C([N+](=O)[O-])=C2 (configuration not stated) | i | i | i | i
Cc1[nH]n(-c2ccccc2)c(=O)c1/C=N/Nc1nncc(-c2ccccc2)n1 | i | i | 42 | i
Oc1ccc(/C=C/c2cc(O)cc(O)c2)cc1 | i | i | 89! | i
CCOc1ccc(S(=O)(=O)Nc2cc([N+](=O)[O-])ccc2OC)cc1 | i | i | 51.3 | i
COCCNC(=O)Cn1cccc1C(=O)c1ccccc1 | i | i | i | i
Fc1cc(-c2ccnc(Nc3ccc(-n4cnc(N5CCOCC5)n4)cc3)n2)cc(N2CCOCC2)c1 | i | i | 57 | i
COc1ccc2[nH]c(=O)c(CN(CC3CCCO3)S(=O)(=O)c3ccccc3F)cc2c1 (configuration not stated) | i | i | 33.8 | i
Clc1ccc(-n2ncc3c(Nc4ccc(Br)cc4)ncnc32)cc1 | i | i | 42.2 | i
O=C(N/N=C\c1ccc(O)cc1O)c1ccccn1 | 65 | i | i | i
Oc1c(C=Nc2ccc(I)cc2)sc2ccccc12 | i | i | i | i
Cc1cc(NC(=O)Cc2ccccc2)ccc1-c1cc2ccccc2oc1=O | i | i | 54.0 | i
O=C(CN(c1ccc(Br)cc1)S(=O)(=O)c1ccccc1)NCCSCc1ccc(Cl)cc1 | i | i | i | i
CCCN(CCC)C(=O)C1Sc2nnc(C)n2NC1c1ccc(OCC)cc1 (configuration not stated) | i | i | i | i
CCC(=O)NC(c1ccccc1)c1cc([N+](=O)[O-])c2cccnc2c1O (configuration not stated) | 84.0 | i | i | i
CCOc1cccc(CN2CCC(n3nccc3NC(=O)C(C)(C)C)CC2)c1 | i | i | i | i
COc1ccc(-c2csc(NC(=O)c3ccc(S(=O)(=O)N4CC(C)OC(C)C4)cc3)n2)c(OC)c1 (configuration not stated) | i | i | 32.3 | i
CCOC(=O)c1c(NC(=O)CN2CCCCCC2)sc2c1CCCCC2 | i | i | i | i
Cc1ccc(C2CC(C(F)(F)F)n3nc(C(=O)N4CCCCCC4)cc3N2)cc1 (configuration not stated) | i | i | i | i
COc1c(C)c2c(c(O)c1C/C=C(\C)CCC(=O)OCCN1CCOCC1)C(=O)OC2 | i | i | 48 | i
CCOC(=O)c1c(-c2ccc(OCC)cc2)csc1NC(=O)/C=C/C(=O)O | i | i | 48 | i
Cc1cc2nc(-c3cccc(NC(=O)C(C)C)c3C)oc2cc1C | i | i | i | i
CNC(=O)c1ccccc1Nc1cc(Nc2ccc(N3CCOCC3)cc2F)ncc1C(F)(F)F | i | i | 67 | i
CCOc1ccc(Nc2c(-c3ccccc3)c(=O)c2=O)cc1 | i | i | 59.6 | i
Cc1ccccc1NC(=O)COc1ccccc1C=O | i | i | i | i
SMILES | MITF primary | FBW7 act | TEAD-YAP block | GPR151 ag
O=c1c2ccccc2nc(-c2ccccc2F)n1Cc1cccc([N+](=O)[O-])c1 | i | i | i | i
COc1ccc(-c2nc(Nc3ccc(N4CCOCC4)cc3)c3ncn(-c4ccsc4)c3n2)cc1 | i | i | 38.3 | i
O=C(Nc1ccccc1)C1=C(c2ccccc2)S(=O)(=O)CCS1(=O)=O | i | i | 81 | i
COc1cc(Nc2nc(-c3ccc(C(N)=O)cc3)nc3c2ncn3C(C)C)cc(OC)c1OC | i | i | 41.1 | i
COCCCNC(=O)/C(C#N)=C/c1c(Oc2cc(C)cc(C)c2)nc2c(C)cccn2c1=O | i | i | 33.0 | i
CC1=C/C(=C\c2c(O)[nH]c(=O)[nH]c2=O)C(C)=N1 | i | i | i | i
OCC(CO)(CO)NCCCNC(CO)(CO)CO | i | i | i | i
CCOC(=O)C(CC)Oc1ccc2c(=O)c(Oc3ccc(CC)cc3)coc2c1 (configuration not stated) | i | i | i | i
CCCC1=NN2C(=N)/C(=C/c3ccc(OCCOc4ccc(C)cc4)c(OCC)c3)C(=O)N=C2S1 | i | i | i | i
C/C(=N/Nc1cccc(C)c1C)c1ccc(O)c(C(N)=O)c1 | i | i | i | i
c1ccc(NNc2nc3ccccc3s2)cc1 | i | i | 35.8 | i
